Among the test systems are DU-145 prostate; K-562 leukemia; MALME-3M melanoma; MDA-MB-231 breast; RXF 393 renal; SF-268 CNS; SF-295 CNS; SF-539 CNS; UACC-257 melanoma; M14 melanoma; HCT-15 colon; HT29 colon; SNB-75 CNS; SNB-19 CNS; PC-3 prostate; SK-MEL-5 melanoma; LOX IMVI melanoma; SK-MEL-28 melanoma; UACC-62 melanoma.
Test in all cases: NCI-60 one-dose screen, 48 h (100 = growth as untreated, 0 = no growth, -100 = all killed)
Common to all, as to details: 10 µM

The panel holds about 83,000 compounds, 20% with a hit somewhere; the sample as a whole holds those more often.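 48-hour exposure, single concentration, 96-well plates; percent growth endpoint where 0 means no net growth. Active: below 10.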 Values without a mark were called inactive. Active and inactive are the calls of the source.

The text below walks through data of PubChem BioAssay (NCI).

As to `O=C1/C=C/[C@@H](O)[C@@H]2C[C@@H](O)C[C@H]2/C=C/CCC[C@@H](C(F)(F)F)O1`, the growth in the test on DU-145 prostate was 119%; in the test with K-562 leukemia, 92%; with MALME-3M melanoma, 65%; in the test with MDA-MB-231 breast it was 96.7%; with RXF 393 renal it was 42.7%; with SF-268 CNS, 93.9%. Moreover, the growth in the test with SF-295 CNS is 97.2%; with SF-539 CNS it was 105%; in the test with UACC-257 melanoma, 51.8%; in the test on M14 melanoma it was 112%; in the test with HCT-15 colon it was 100%; in the test on HT29 colon it was 39.9%. The growth was 60.7% in the test with SNB-75 CNS; 97.1% with SNB-19 CNS; 92.9% in the test with PC-3 prostate; 60.5% in the test with SK-MEL-5 melanoma; 71.3% with LOX IMVI melanoma; 61.8% with SK-MEL-28 melanoma.

Turning to `COc1cc(/C=C2\CCCC3=C2N=C2SC(C)=CN2C3c2cc(OC)c(OC)c(OC)c2)cc(OC)c1OC` (stereo not drawn), the growth in the test with DU-145 prostate was -26.9% (active); in the test with K-562 leukemia, 20.4%; with MALME-3M melanoma, 4.83% (active); in the test on MDA-MB-231 breast, 18.9%; with RXF 393 renal, -71.9% (active); in the test on SF-268 CNS, 14.7%. Also, the growth with SF-295 CNS was 2.48% (active); in the test with SF-539 CNS it was 7.53% (active); with UACC-257 melanoma, -27% (active); with M14 melanoma, 2.47% (active); in the test on HCT-15 colon, -65.4% (active); in the test with HT29 colon, -49.1% (active). In addition, the growth was 59.4% in the test with SNB-75 CNS; 52.7% in the test with SNB-19 CNS; 44.5% in the test on PC-3 prostate; -71.6% (active) in the test with SK-MEL-5 melanoma; -70.4% (active) in the test on LOX IMVI melanoma; -51.6% (active) with SK-MEL-28 melanoma.

For `COC(=O)C1(O)NC(=C(C#N)C#N)C(C#N)=C1C(=O)c1ccc(OC)c(OC)c1` (stereo not drawn), the growth with DU-145 prostate was 111%; in the test with K-562 leukemia it was 100%; in the test with MALME-3M melanoma, 103%; with MDA-MB-231 breast, 119%; in the test on RXF 393 renal, 100%; with SF-268 CNS it was 98.5%. For the same compound, the growth is 105% in the test on SF-295 CNS; 104% in the test on SF-539 CNS; 81.7% with UACC-257 melanoma; 97.9% with M14 melanoma; 105% with HCT-15 colon; 99.6% in the test on HT29 colon. Further, the growth with SNB-75 CNS is 94.5%; in the test on SNB-19 CNS, 97.1%; in the test with SK-MEL-5 melanoma, 101%; in the test on UACC-62 melanoma, 99.3%; in the test with LOX IMVI melanoma, 99.4%; with SK-MEL-28 melanoma it was 120%.

As to `COC(=O)C1OC1c1cc([N+](=O)[O-])ccc1OC` (stereo not drawn), the growth was 109% in the test with DU-145 prostate; 95.5% with K-562 leukemia; 102% with MALME-3M melanoma; 123% with MDA-MB-231 breast; 99.8% with RXF 393 renal; 102% in the test with SF-268 CNS. The growth with SF-295 CNS was 100%; with SF-539 CNS, 98.4%; in the test with UACC-257 melanoma, 117%; with M14 melanoma, 95%; with HCT-15 colon it was 103%; with HT29 colon, 117%. Also, the growth with SNB-75 CNS was 90.6%; with SNB-19 CNS, 110%; in the test on PC-3 prostate, 96%; with SK-MEL-5 melanoma, 98.8%; in the test on UACC-62 melanoma it was 106%; with SK-MEL-28 melanoma, 109%.

For the compound `CCOC(=O)c1cc(C(=O)c2cc(OC)c(OC)c(OC)c2)n2nc(C)ccc12`, the growth in the test on DU-145 prostate is 21.1%; with K-562 leukemia, 9.56% (active); with MALME-3M melanoma, 77.9%; with MDA-MB-231 breast, 45.8%; in the test on RXF 393 renal, 33.6%; in the test with SF-268 CNS, 56.2%. Moreover, the growth in the test on SF-295 CNS was 41%; in the test on SF-539 CNS, 15%; in the test on UACC-257 melanoma, 55.5%; with M14 melanoma it was 21%; in the test with HCT-15 colon it was 25.3%; with HT29 colon, 8.05% (active). Also, the growth is 47.7% with SNB-75 CNS; 54% with SNB-19 CNS; 30.6% with PC-3 prostate; 3.09% (active) in the test on SK-MEL-5 melanoma; 31% in the test with LOX IMVI melanoma; 70.3% in the test with SK-MEL-28 melanoma.

Consider `CC(C)c1cc(N=O)cc(C(C)C)c1O`, for which the growth is 119% in the test on DU-145 prostate; 106% in the test with K-562 leukemia; 110% with MALME-3M melanoma; 99.3% in the test on MDA-MB-231 breast; 110% in the test on RXF 393 renal; 104% with SF-268 CNS. Moreover, the growth in the test on SF-295 CNS was 102%; in the test on SF-539 CNS it was 109%; in the test on UACC-257 melanoma, 94.8%; in the test with M14 melanoma it was 123%; in the test with HCT-15 colon, 98.4%; in the test on HT29 colon, 109%. Moreover, the growth is 99.9% in the test with SNB-75 CNS; 95.2% with SNB-19 CNS; 105% in the test with SK-MEL-5 melanoma; 96.3% in the test with UACC-62 melanoma; 96.1% with LOX IMVI melanoma; 105% in the test with SK-MEL-28 melanoma.

Regarding `CCCCC/C=C/C/C=C/CCCCCCCC1=NC(C)(C)CN1C(C)C`, the growth in the test on DU-145 prostate is 63.1%; in the test on K-562 leukemia, -30.9% (active); in the test on MALME-3M melanoma, 56.3%; with MDA-MB-231 breast, 36.6%; in the test with RXF 393 renal, 25.1%; in the test with SF-268 CNS, 55.6%. For the same compound, the growth with SF-295 CNS was 31.2%; in the test on SF-539 CNS, 65.7%; in the test with UACC-257 melanoma, 25.7%; in the test with M14 melanoma it was 28.5%; with HCT-15 colon it was -3.26% (active); with HT29 colon, -21% (active). Besides, the growth in the test with SNB-75 CNS was 42.7%; with SNB-19 CNS, 47.3%; with SK-MEL-5 melanoma it was 30.1%; in the test with LOX IMVI melanoma it was 12.9%; in the test on SK-MEL-28 melanoma it was 72%.

Take `Cc1cccc(N=Cc2ccccc2O)c1C`: the growth in the test with DU-145 prostate is 126%; with K-562 leukemia it was 98.3%; with MALME-3M melanoma, 91.7%; in the test with MDA-MB-231 breast it was 102%; with RXF 393 renal, 110%; in the test with SF-268 CNS, 116%. For the same compound, the growth in the test on SF-295 CNS was 106%; in the test on SF-539 CNS it was 102%; with UACC-257 melanoma, 94.6%; in the test on M14 melanoma it was 105%; in the test with HCT-15 colon, 108%; with HT29 colon, 97.7%. Further, the growth was 97.3% in the test on SNB-75 CNS; 90.5% in the test with SNB-19 CNS; 94.6% in the test on PC-3 prostate; 103% in the test on SK-MEL-5 melanoma; 95.2% with UACC-62 melanoma; 106% in the test on SK-MEL-28 melanoma.
